This is an account of results in PubChem BioAssay (EPA / NIEHS).

Calls of active or inactive are those of the source. The calls were made as follows: active = hit-call score of the fitted dose curve at least 0.9, where 1 is the maximum; inactive = score below 0.9.

As a reminder, the AC50 is the concentration giving half of the maximal activity seen.

A short description of test [1]: APR_HepG2_CellCycleArrest_24hr: Apredica 24-hour HepG2 Assay for Cell Cycle Arrest (AID 2282905).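 Also: cell cycle arrest scored as ratio of 2N to 4N nuclear DNA content.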 Particulars: imaging, actives raise or lower the signal. Summed up: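 Readout: Hoechst 33342 nuclear DNA content by high-content fluorescent imaging, six images/well, 20x. Human HepG2 liver cells, 24 hr compound exposure, 0.39–200 uM, final DMSO 0.5% v/v. Gain or loss fitted relative to DMSO baseline.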

Test [2] is described as follows: APR_HepG2_NuclearSize_24hr: Apredica 24-hour HepG2 Assay for Nuclear Size (AID 2282907). Particulars: high-content imaging, actives raise or lower the signal. Summed up:
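Read-out: nuclear diameter from Hoechst 33342 (2 ug/mL) imaging of fixed HepG2 cells, 20x, six fields/well. Compounds ran at 0.39–200 uM for 24 hr, 0.5% DMSO final. Gain or loss was fitted bidirectionally relative to the DMSO baseline.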

Test [3] is described as follows: APR_HepG2_CellLoss_24hr: Apredica 24-hour HepG2 Assay for Cell Loss (AID 2282908).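 As to AC50: fit in both directions so a hit may be cell loss or gain.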 The conditions noted are these: high-content imaging. The procedure, abridged:
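Read-out: Hoechst 33342-stained nuclei counted by automated fluorescence imaging after formaldehyde fixation and Triton permeabilization. Ten concentrations, 0.39 to 200 uM, duplicate wells, 0.5% DMSO final. Gain or loss of signal fitted relative to DMSO baseline.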

A short description of test [4]: APR_HepG2_MicrotubuleCSK_24hr: Apredica 24-hour HepG2 Assay for Microtubule CSK Stabilty (AID 2282909). Particulars: HepG2 microtubule cytoskeleton imaging, actives raise or lower the signal. The procedure, abridged: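 Read-out: alpha-tubulin immunofluorescence intensity by automated high-content imaging of fixed HepG2 cells after 24 h compound treatment. Ten concentrations, 0.39 to 200 uM, in duplicate; DMSO 0.5% v/v. Taxol positive control; DMSO-normalized bidirectional curve fitting.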

Test [5] can be described thus: APR_HepG2_MitoticArrest_24hr: Apredica 24-hour HepG2 Assay for Mitotic Arrest (AID 2282910). Particulars: high-content imaging, actives raise or lower the signal. The procedure, abridged:
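High-content imaging of fixed HepG2 cells labeled with Hoechst 33342 and anti-phospho-histone H3, after 24 h treatment. Ten concentrations 0.39 to 200 uM in duplicate, final DMSO 0.5%; changes fitted both directions relative to DMSO.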

Test [6] in a line: APR_HepG2_MitoMembPot_24hr: Apredica 24-hour HepG2 Assay for Mitochondrial Membrane Potential (AID 2282911). The conditions noted are these: imaging, actives raise or lower the signal. The procedure, abridged: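 HepG2, 24 hr dosing, 10 concentrations 0.39–200 uM, 0.5% DMSO final. Live-cell MitoTracker Red CMXRos 250 nM 30 min, then 3.7% formaldehyde fix. HCS fluorescence imaging, 20x; bidirectional fit vs DMSO baseline.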

The nature of test [7]: APR_HepG2_MitoMass_24hr: Apredica 24-hour HepG2 Assay for Mitochondrial Mass (AID 2282912). Particulars: high-content imaging, actives raise or lower the signal. The procedure, abridged: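 HepG2, 24 hr dosing, 10 concentrations 0.39–200 uM in duplicate, DMSO 0.5% final. MitoTracker Red CMXRos 250 nM, 30 min pre-fix; 3.7% formaldehyde fix. Imaging-based fluorescence intensity; gain/loss fit vs DMSO baseline.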

A short description of test [8]: APR_HepG2_CellLoss_72hr: Apredica 72-hour HepG2 Assay for Cell Loss (AID 2282915). The conditions noted are these: high-content imaging. The procedure, abridged:
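Cell number comes from Hoechst 33342-labelled nuclei, imaged at 20x after 3.7% formaldehyde fixation. Dosing was 0.39–200 uM, ten concentrations in duplicate, 0.5% DMSO final, for 72 h. Bidirectional fit relative to DMSO baseline.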

Test [9] is described as follows: APR_HepG2_p53Act_24hr: Apredica 24-hour HepG2 Assay for p53 Activation (AID 2282913).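 Also: p53 protein immunofluorescence averaged per cell in HepG2 with Hoechst nuclei.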 Particulars: high-content imaging, actives raise or lower the signal. Summed up:
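Read-out: Cy5 immunofluorescence for p53 in fixed, permeabilized HepG2, imaged by HCS with Hoechst-defined nuclei. Dosing was 24 hr at 0.39–200 uM in 0.5% DMSO. Curves were fitted bidirectionally relative to DMSO.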

Test [10] can be described thus: APR_HepG2_CellCycleArrest_72hr: Apredica 72-hour HepG2 Assay for Cell Cycle Arrest (AID 2282914). Particulars: high-content imaging, actives raise or lower the signal. Summed up:
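HepG2, 72 hr exposure, 10-point 0.39–200 uM, duplicate, 0.5% DMSO final. Fix 3.7% formaldehyde 30 min RT, Triton X-100 0.5%, Hoechst 33342 2 ug/mL. ArrayScan 20x, six fields/well; DNA content per nucleus; bidirectional fit vs DMSO.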

Turning to `O=C(O)c1cccnc1`, the result in test [1], in test [2], in test [3], in [4], in [5] and in test [6] was inactive. Besides, the compound was called inactive in test [7] and in [8].
For `CS(=O)(=O)c1ccc([C@@H](C[C@H]2CCC(=O)C2)C(=O)Nc2cnccn2)cc1Cl`, the outcome in [1], in [2], in [3], in test [4], in [5] and in test [6] was inactive. Moreover, the call in test [7], in test [9], in test [10] and in test [8] was inactive.
For the compound `CC(C)(C)c1ccccc1`, the compound was classed as inactive in test [1], in test [2], in [3], in test [4], in [5] and in [6]. In addition, the result in test [7], in test [9] and in test [8] was inactive.
Take `O=C(O)CC(O)(CC(=O)O)C(=O)O`: the compound was called inactive in test [1], in test [2], in [3], in test [4], in test [6] and in test [7]. The call in test [9] and in test [8] was inactive.
On to `O=C(Oc1ccccc1)c1cccc(C(=O)Oc2ccccc2)c1`, for which the call in test [1], in [2], in [3], in [4], in test [5] and in [6] was inactive. Besides, the result in test [7] and in [10] was inactive. Moreover, in test [8], the AC50 is 113 µM (active).
For `CC(=O)O[C@]1(C(C)=O)CC[C@H]2[C@@H]3C=C(Cl)C4=CC(=O)[C@@H]5C[C@@H]5[C@]4(C)[C@H]3CC[C@@]21C`, the compound was called inactive in [1], in [2], in test [3], in test [4], in test [5] and in [6]. The compound was called inactive in test [7] and in [8].
Regarding `O=C(O)c1[nH]n(-c2ccc(S(=O)(=O)O)cc2)c(=O)c1N=Nc1ccc(S(=O)(=O)O)cc1`, the compound was classed as inactive in test [1], in [2], in test [3], in [4], in test [6] and in test [7]. Moreover, the compound was called inactive in [9] and in [8].
Turning to `CC(N)=O`, the call in test [1], in test [2], in test [3], in test [4], in test [6] and in test [7] was inactive. In addition, in test [8], the AC50 is 115 µM (active).
Consider `O=C1O[C@H]([C@H](O)CO)C(O)=C1O`, for which the outcome in test [1], in test [2], in [3], in [4], in test [5] and in test [6] was inactive. Moreover, the result in test [7], in test [9], in test [10] and in [8] was inactive.
Take `Cc1ccc(-c2cc(C(F)(F)F)nn2-c2ccc(S(N)(=O)=O)cc2)cc1`: the compound was called inactive in [1], in [4] and in test [6]. Besides, the AC50 is 118 µM (active) in [2]; 53.2 µM (active) in [5]; 64 µM (active) in test [7]; 28.6 µM (active) in test [10]; 40.8 µM (active) in test [8].
For `NC=O`, the result in test [1], in test [2], in test [4], in test [5], in [6] and in [7] was inactive. For the same compound, the outcome in [10] and in [8] was inactive.
Regarding `Cc1occc(=O)c1O`, the outcome in test [1], in test [3], in [4], in test [5], in test [6] and in test [7] was inactive. The result in [10] and in test [8] was inactive.
On to `CCc1nc(N)nc(N)c1-c1ccc(Cl)cc1`, for which the compound was classed as inactive in [1], in [2], in test [4], in test [6], in [7] and in [9]. Besides, the AC50 in test [10] was 100 µM (active); in [8], 80.2 µM (active).
With `CCc1cc(C2=C(C(=O)O)N(c3ccccc3C(F)(F)F)S(=O)(=O)c3ccccc32)cc2c1OCO2`, the call in [1], in [2], in test [4], in test [5], in test [6] and in test [7] was inactive. The result in test [9] was inactive. Further, the AC50 in test [8] was 95.5 µM (active).
Turning to `N[C@@H](Cc1c[nH]c2ccccc12)C(=O)O`, the compound was called inactive in [1], in [2], in [4], in test [5], in test [6] and in test [7]. Moreover, the compound was classed as inactive in test [10] and in [8].
Take `O=C(N[C@@H](c1ccccc1)[C@@H]1CCCCN1)c1cccc(C(F)(F)F)c1Cl`: the AC50 is 18.7 µM (active) in [1]; 17.4 µM (active) in test [2]; 11.4 µM (active) in test [4]; 12.6 µM (active) in test [7]; 15.2 µM (active) in [8]. Besides, the compound was called inactive in test [6].
In the case of `CC(C)c1cccc(C(C)C)c1NC(=O)NS(=O)(=O)c1cc(C(C)(C)O)co1`, the result in test [1], in [2], in test [4], in test [6], in [7] and in test [9] was inactive. For the same compound, in test [8], the result was inactive.
As to `CC(C)(O)c1ccc(CNC(=O)c2cccnc2Oc2ccc(F)cc2)cc1`, the outcome in test [1], in [3], in test [4], in [5], in [6] and in [7] was inactive. In addition, the call in [9], in test [10] and in test [8] was inactive.
In the case of `O=NO`, the result in test [1], in [2], in test [4], in test [6], in test [7] and in test [8] was inactive.
With `CCCC[C@H]1CN(CC2CCOCC2)C(=O)OC12CCN(C1(C)CCN(C(=O)c3c(C)ncnc3C)CC1)CC2`, the compound was called inactive in test [1], in [2], in test [4], in [6], in [7] and in test [9]. Further, the outcome in test [10] and in [8] was inactive.
Turning to `CC(=O)[C@@]1(O)CC[C@H]2[C@@H]3CCC4=CC(=O)CC[C@]4(C)[C@H]3CC[C@@]21C`, the compound was classed as inactive in [1], in test [2], in [4], in test [6], in [7] and in [10]. The call in test [8] was inactive.
Turning to `CCN(CC)CCOc1ccc(C(=C(Cl)c2ccccc2)c2ccccc2)cc1`, the call in [1] was inactive. Also, the AC50 is 48 µM (active) in [3]; 81.2 µM (active) in test [4]; 10.8 µM (active) in [5]; 25.8 nM (active) in [6]; 155 µM (active) in [7]; 26.5 µM (active) in test [10]. In [8], the half-maximal activity concentration (AC50) is 13.7 µM (active).
Regarding `NC1CCCCC1`, the result in test [1], in test [2], in [4], in test [6], in test [7] and in test [10] was inactive. The compound was classed as inactive in [8].
